Rows were chosen to be rich in hits. Some 3.5% of all compounds tested hit in one or more screens of this group.
FBW7 act – activators of human E3 ligase FBW7 | Q969H0 | AlphaScreen FBW7–phospho-cyclin E peptide binding, activator screen | normalized activity (activation), % at 26.1 µM | 650,000 compounds, 0.13% hits | AID 1259310; in the data active = normalized activity above about 1.9%;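 also: purified mutant Fbw7 with reduced substrate affinity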
Target sequence (Q969H0 whole entry, looked up): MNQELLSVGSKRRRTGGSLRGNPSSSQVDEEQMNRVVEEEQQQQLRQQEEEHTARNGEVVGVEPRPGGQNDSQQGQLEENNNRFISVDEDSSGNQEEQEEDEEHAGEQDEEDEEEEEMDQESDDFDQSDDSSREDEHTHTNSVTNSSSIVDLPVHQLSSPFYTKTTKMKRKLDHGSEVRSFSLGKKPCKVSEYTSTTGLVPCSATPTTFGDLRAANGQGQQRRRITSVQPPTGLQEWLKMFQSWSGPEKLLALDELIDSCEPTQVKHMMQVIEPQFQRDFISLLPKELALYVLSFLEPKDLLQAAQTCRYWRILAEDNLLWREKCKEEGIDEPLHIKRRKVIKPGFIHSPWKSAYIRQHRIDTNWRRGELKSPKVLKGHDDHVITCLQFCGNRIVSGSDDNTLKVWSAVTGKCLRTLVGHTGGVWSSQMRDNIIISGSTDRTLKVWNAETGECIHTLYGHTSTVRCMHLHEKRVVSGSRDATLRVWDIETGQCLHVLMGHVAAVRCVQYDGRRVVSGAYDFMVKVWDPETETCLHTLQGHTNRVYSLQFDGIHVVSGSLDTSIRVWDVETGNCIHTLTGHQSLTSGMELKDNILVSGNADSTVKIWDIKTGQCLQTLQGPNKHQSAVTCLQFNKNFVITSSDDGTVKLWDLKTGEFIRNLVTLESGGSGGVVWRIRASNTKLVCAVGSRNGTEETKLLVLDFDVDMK
GPR151 activ – activates the human receptor GPR151 | PathHunter beta-arrestin GPR151 cells, luminescence | 650,000 compounds, 1% hits | activation, % at 11.2 µM | AID 1508602 | Q8TDV0; in the data active = activation above about 4.9%;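 also: 0% = median of compound wells and 100% = cells with positive control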
TEAD-YAP block – TEAD-YAP interaction inhibition. HEK-TIYL cells, TEAD-Gal4/YAP UAS-luciferase luminescence. inhibition, % at 9.12 µM. 640,000 compounds, 1.4% hits. AID 1259422; in the data active = inhibition above about 32%;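 also: 0% = median of test compound wells and 100% = reference inhibitor wells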
MITF inh – blocks human microphthalmia-associated transcription factor; O75030; AlphaScreen MITF homodimerization, bead proximity signal; inhibition, % at 2.6 µM; 650,000 compounds, 0.91% hits; in the data active = inhibition above about 50%;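 also: 0% = vehicle wells with protein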
* = called active by the depositor; . = not tested or not shown.

SMILES	FBW7 act	GPR151 activ	TEAD-YAP block	MITF inh
COc1ccc(S(=O)(=O)Nc2nc(-c3ccc(F)cc3)cs2)cc1	0	4	-23	14
COCC(C)n1c(C)cc(C(=O)CSc2nc3ccccc3[nH]2)c1C (configuration not stated)	0	3	40*	8
Cc1ccc(C(=O)CNC(=O)c2ccccc2)cc1	0	-8	65*	4
O=C(Nc1cc(NC(=O)c2ccccc2)c(C(=O)O)cc1C(=O)O)c1ccccc1	0	-1	-17	-7
CC(=O)c1ccc2c(c1)C1C=CCC1C(C(=O)O)N2 (configuration not stated)	0	-2	5	79*
CCOc1ccc2c(c1)-c1c(ssc1=S)C(C)(C)N2C(=O)CC(C)C	-1	1	1	22
Cc1nonc1CN(C)C(=O)CC1(c2ccccc2F)CC(=O)N(CCN(C)C)C1=O (configuration not stated)	1	0	-1	-4
COc1ccccc1NC(=O)Cn1nnc(C(=O)Nc2ccc(C)c(C)c2)c1N	0	0	8	7
CCOc1ccc2nc(N3CCCC3C(=O)N3CCC(OC)CC3)nc(C)c2c1 (configuration not stated)	0	1	-1	-2
COC(=O)c1ccccc1NC(=O)c1ccc(OC)cc1OC	0	0	6	4
CCOc1cc(/C=C2/SC(=S)N(CCCC(=O)O)C2=O)ccc1O	0	-2	73*	23
CCNC(=O)CN(c1cc(C(F)(F)F)ccc1Cl)S(=O)(=O)c1ccccc1	0	2	5	0
Cc1ccccc1C(=O)N/N=C/c1cccc(O)c1O	-1	0	59*	26
c1ccc(Nc2nc(Nc3cnccn3)nc3c2ncn3-c2ccsc2)cc1	0	0	-37	-11
COc1ccc2cc(/C=N/NC(=O)Cc3ccccc3)ccc2c1	0	0	-2	-24
CCN(CC)C(=O)c1sc2ncn(CC(=O)N3CCOCC3)c(=O)c2c1C	0	-1	-9	-1
CCOC(=O)C1(CCCc2ccccc2)CCN(C(=O)CSc2ncccn2)CC1	0	-1	-8	-5
c1ccc(CNc2nc(Nc3ccc4ncccc4c3)nc3c2ncn3-c2ccccc2)cc1	0	2	-4	-4
Cc1cc2cc(CCNS(=O)(=O)c3ccc([N+](=O)[O-])cc3)c(=O)[nH]c2cc1C	1	1	45*	19
Cc1ccc(C(=O)c2cc([N+](=O)[O-])ccc2N2CCN(C)CC2)cc1	0	0	51*	18
COc1ccccc1-n1c(C)nc2cc(C(=O)N3CCOCC3)ccc21	0	0	8	14
CC(NC(=O)C(=O)NC1CCCCCC1)c1ccccc1 (configuration not stated)	0	-1	-11	-3
NC(=O)c1cc(NC(=O)C2C3C=CC(C3)C2C(=O)O)ccc1N1CCOCC1 (configuration not stated)	0	0	10	-4
CCC1CCCCN1CCCNC(=O)c1cn(-c2ccc(OC)cc2)c(=O)c2ccccc12 (configuration not stated)	0	1	5	-3
Cc1n[nH]c(=O)nc1N/N=C/c1ccccc1O	-1	-7	18	94*
SMILES	FBW7 act	GPR151 activ	TEAD-YAP block	MITF inh
Cc1cccc(C(=O)Nc2ccc(Br)cc2F)c1[N+](=O)[O-]	0	1	-65	1
CCn1c2ccccc2c2cc(CN3CCN(C(=O)c4cccc(OC)c4OC)CC3)ccc21	0	1	-2	19
COc1ccc(S(=O)(=O)N2CCC(CO)(Cc3ccccc3)CC2)cc1OC	0	-1	-5	13
O=C1C(C=Nc2cccc(C(F)(F)F)c2)=C(O)c2ccccc21	0	0	70*	-10
CCOC(=O)N1CCc2c(sc(NC(=O)c3ccc(N(C)C)cc3)c2C#N)C1	0	-1	49*	2
CCN(CC)c1ccc2cc(S(=O)(=O)c3ccc(F)cc3)c(=O)oc2c1	2.1*	-1	-17	-32
O=C1CCCN1CCCNc1nc(N2CCN(c3ccccn3)CC2)nc2c1ncn2-c1ccsc1	0	-3	58*	-7
O=C(c1ccc2c(=O)n(Cc3ccc(Cl)cc3)c(=S)[nH]c2c1)N1CCN(Cc2ccc3c(c2)OCO3)CC1	0	-1	7	-8
C1=NC2(CCCC2)Cc2c1ccc1ccccc21	0	-2	32*	-8
CSc1nsc(NC(=O)c2ccc(F)cc2F)n1	0	-10	-64	2
CC(C)CCC1(C2CCN(Cc3ccsc3)CC2)NC(=O)NC1=O (configuration not stated)	1	3	8	11
Oc1ccc(Nc2nccn3c(-c4ccsc4)cnc23)cc1	0	-1	37*	-6
Cc1cc(CN2C(=O)C(C)Sc3ccccc32)no1 (configuration not stated)	0	3	-6	14
Clc1cnc(Nc2ccc(-n3cnc(N4CCOCC4)n3)cc2)nc1-c1cn[nH]c1	0	-1	55*	0
c1coc(-c2nnc(-c3cc4c(s3)CCCC4)o2)c1	0	-8	54*	-6
c1ccc(COc2ccc(OCCCCn3cncn3)cc2)cc1	0	-2	-12	7
COC(CNC(=O)c1cnn2c(C)c(Cc3c(C)cc(C)cc3C)c(C)nc12)OC	0	2	50*	2
O=C(c1ccco1)N1CCN(c2ncc(-c3ccc(CO)cc3)n3ccnc23)CC1	4.8*	1	39*	5
COc1ccc(/C=C2\SC(=Nc3cccc(O)c3)NC2=O)cc1OC	0	1	43*	3
COc1ccc(C2CC(=O)C3=C(C2)NC(C)=C(C(=O)OC2CCCC2)C3c2cccc(Cl)c2)cc1OC (configuration not stated)	0	2	30	-8
CCCNc1nc(Nc2ccc(N3CCOCC3)cc2)nc2c1ncn2-c1ccsc1	0	4	47*	10
CCOC(=O)c1c(-c2cnn(C)c2)ccc2cnc(Nc3ccc(-n4cnc(N5CCOCC5)n4)cc3)nc12	0	-1	98*	21
O=C(Cn1cccc1)Nc1cccc(F)c1	0	1	-8	-2
Cc1cc(Cn2cnc3ccccc32)c(C)cc1Cn1cnc2ccccc21	0	0	36*	8
O=C(Nc1cnn(C23CC4CC(CC(C4)C2)C3)c1)c1cnn2cccnc12	0	0	58*	4
CCOc1ccc(/C=N/NC(=O)c2ccoc2C)cc1	0	-9	38*	11
Cn1c(=O)c2c(nc(Oc3ccc(Oc4nc(Cl)ccc4Cl)cc3)n2C)n(C)c1=O	0	-1	6	5
CCOC(=O)CNc1nnnc2c1cnn2-c1ccccc1	0	-2	19	13
CC(C)OC(=O)c1cccc(C(=O)Nc2cccc([N+](=O)[O-])c2)n1	0	5	-32	4
COc1ccc(CCNC(=O)c2cccc(Nc3ccc(N4CCOCC4)cc3)n2)cc1	0	4	59*	16
